Our source for the growth values is PubChem BioAssay (NCI).

Compounds without any hit were thinned out: in the full panel of roughly 83,000, 20% have a hit.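 How to read the values: 0–100, growth inhibition (40 = 60% inhibited); 0, no net growth; -100 to 0, cell death (-40 = 40% of starting cells died; -100 = all dead).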 A number with no mark means an inactive call. The source made the active and inactive calls. Rule for the calls: active = growth percent below 10; inactive = the rest.

What all share (assay): NCI-60 one-dose screen, 48 h (100 = growth as untreated, 0 = no growth, -100 = all killed)
Test [1] has as its system SK-MEL-2 melanoma. To be noted: 10 µM unless noted.
Test [2] relates to EKVX NSCLC. Conditions: 10 µM unless noted.
In test [3] the test system is SN12C renal. To be noted: 10 µM unless noted.
Test [4] concerns UO-31 renal. Conditions: 10 µM unless noted.
Test [5] deals with TK-10 renal. Conditions: 10 µM unless noted.
Test [6] relates to ACHN renal. To be noted: 10 µM unless noted.
Test [7] relates to A498 renal. Conditions: 10 µM unless noted.
The test system of test [8] is CCRF-CEM leukemia. To be noted: 10 µM unless noted.
The test system of test [9] is MOLT-4 leukemia. To be noted: 10 µM unless noted.
The subject of test [10] is SR leukemia. Conditions: 10 µM unless noted.
The test system of test [11] is RPMI-8226 leukemia. To be noted: 10 µM unless noted.
In test [12] the test system is OVCAR-8 ovarian. Conditions: 10 µM unless noted.
For test [13], the system named is OVCAR-5 ovarian. To be noted: 10 µM unless noted.
The subject of test [14] is SK-OV-3 ovarian. To be noted: 10 µM unless noted.
Test [15] relates to IGROV1 ovarian. To be noted: 10 µM unless noted.
The subject of test [16] is OVCAR-3 ovarian. To be noted: 10 µM unless noted.
The test system of test [17] is HS 578T breast. Conditions: 10 µM unless noted.
Test [18] concerns NCI/ADR-RES ovarian. To be noted: 10 µM unless noted.
Test [19] has as its system OVCAR-4 ovarian. Conditions: 10 µM.

Take `O=C(Nc1ccc(C(=O)/C=C/c2ccc(N3CCOCC3)cc2)cc1)Nc1ccc([N+](=O)[O-])cc1`: the growth is 97.6% in test [1]; 112% in test [2]; 97% in test [3]; 83.5% in test [4]; 88.5% in test [5]; 94.4% in [6]. The growth was 5.47% (active) in test [7]; 84.4% in test [8]; 66.2% in [9]; 94.1% in [10]; 77% in test [11]; 92.4% in test [12]. Further, the growth was 94.4% in test [13]; 90.5% in test [14]; 72.5% in test [15]; 93.9% in [16]; 111% in [17]; 98.5% in test [18].

Consider `CCN(CCNc1ccc(C)c2sc3cc(Cl)ccc3c(=O)c12)CC(C)O` (centres undefined), for which the growth in test [1] was 40.7%; in [2] it was 88.9%; in [3], 48.7%; in [4], -61.8% (active); in test [5], 76.7%; in test [6] it was 44.7%. Moreover, the growth in [7] was 51.4%; in test [8], 36.8%; in test [9] it was 34.5%; in test [10] it was 12.3%; in [11] it was -23.2% (active); in [12], 58.3%. In addition, the growth is 79.9% in test [13], 77% in test [19], 60.6% in test [16] and 63.2% in test [17].

Consider `Cc1cc(N2CCCCCC2)nc(N2CCN(CC(=O)Nc3ccc4c(ccn4Cc4ccccc4)c3)CC2)n1`, for which the growth in [1] is 52.8%; in test [2], 56%; in test [3], 57.1%; in test [4], 27.7%; in test [5] it was 83.4%; in test [6], 55.1%. Also, the growth was 8.99% (active) in [7]; 50.2% in [8]; 41.1% in test [9]; 23.4% in test [10]; 43.9% in test [11]; 32.5% in [12]. Further, the growth was 74.4% in [13]; 46.1% in test [19]; 49.9% in test [15]; 55.4% in [16]; 47.2% in [17]; 37.6% in test [18].

Take `O=[N+]([O-])c1cccc(/C=C/c2ccc3ccccc3n2)c1`: the growth is 68% in [1]; 79.8% in [2]; 83% in [3]; 76.6% in test [4]; 64.4% in test [5]; 53% in [6]. The growth is 125% in test [7]; 82.1% in test [8]; 75.3% in [9]; 78.2% in test [10]; 90.7% in [11]; 57.1% in test [12]. Besides, the growth is 38.9% in test [19]; 70.8% in test [14]; 79.9% in test [15]; 88.5% in test [16]; 71.2% in test [18].

For the molecule `N#CC1C(=O)NC(c2ccccc2[N+](=O)[O-])c2sc3c(F)cccc3c21` (centres undefined), the growth in test [1] was 82.6%; in [2], 64.8%; in test [3] it was 78.1%; in [4], 53.8%; in test [5], 41.1%; in test [6], 65.8%. Moreover, the growth was -60.7% (active) in test [7]; 86.9% in test [8]; 86.6% in test [9]; 67.9% in [10]; 41.3% in test [11]; 75% in [12]. The growth in [13] is -15.1% (active); in test [19], -0.483% (active); in [14] it was 72.8%; in test [15], 0.306% (active); in test [16], -14.5% (active); in test [18] it was 68.5%.

In the case of `CC(C)=CC/C=C(/C)[C@H]1CC[C@]2(C)[C@@H]1CC[C@@H]1[C@@]3(C)CCCNC(C)(C)[C@@H]3CC[C@]12C`, the growth in test [1] was -70% [100 µM] (active); in [2], -71.2% [100 µM] (active); in test [3] it was -85.2% [100 µM] (active); in test [4] it was -82.1% [100 µM] (active); in test [5], -67% [100 µM] (active); in test [6], -77% [100 µM] (active). In addition, the growth in [7] was -88.6% [100 µM] (active); in test [8], -15.7% [100 µM] (active); in [9], -25.6% [100 µM] (active); in [10], 15.2% [100 µM]; in [11], -40.1% [100 µM] (active); in test [12], -29.5% [100 µM] (active). The growth in [13] is -85.9% [100 µM] (active); in test [14] it was -66.8% [100 µM] (active); in [15], -74.1% [100 µM] (active); in test [16], -47.8% [100 µM] (active); in test [17] it was -50.2% [100 µM] (active).

With `COc1cc(Cl)cc(-c2nn(C(=O)NS(=O)(=O)c3ccccc3)cc2-c2ccncc2)c1`, the growth is 98.7% in test [1]; 61.2% in test [2]; 94.5% in test [3]; 70.6% in [4]; 97.2% in test [5]; 80% in test [6]. Also, the growth was 82.9% in [7]; 94.6% in test [8]; 82.8% in test [9]; 87.6% in [10]; 91.7% in test [11]; 33.1% in test [12]. Besides, the growth in [13] was 96.5%; in test [14], 83.2%; in [15] it was 92.1%; in test [16], 104%; in test [17], 79.2%; in test [18] it was 97.5%.

In the case of `COc1cc2c(O)n(CCCN3CCOCC3)c3c4cnc5cccc(c(=O)c3c2cc1OC)c54`, the growth was 45.6% in test [1]; 63.5% in [2]; 14.1% in test [3]; 30.2% in [4]; 73.7% in test [5]; 12.2% in [6]. Further, the growth is 56.1% in test [7]; 15.1% in test [8]; 11.8% in test [9]; 20.5% in test [10]; 14.8% in test [11]; 39.9% in test [12]. The growth in test [13] is 69%; in [19], 48%; in test [15], 60.3%; in [16] it was 62.9%; in test [17], 81.2%.
